Screens: PubChem, National Center for Advancing Translational Sciences (NCATS)
GLS inh: inhibitors of human glutaminase (GLS) | O94925 | GLS enzymatic activity, qHTS titration | Potency, µM (series often up to 45.5 µM), inactives show at the highest dose activity change, negative = inhibition, most hits filed as inhibitors | 410,000 compounds, 0.21% hits; note: potency is the fitted concentration of half-maximal effect; % is set by controls: 0 for no effect and ±100 for the full control effect
Target sequence (O94925 whole entry, looked up): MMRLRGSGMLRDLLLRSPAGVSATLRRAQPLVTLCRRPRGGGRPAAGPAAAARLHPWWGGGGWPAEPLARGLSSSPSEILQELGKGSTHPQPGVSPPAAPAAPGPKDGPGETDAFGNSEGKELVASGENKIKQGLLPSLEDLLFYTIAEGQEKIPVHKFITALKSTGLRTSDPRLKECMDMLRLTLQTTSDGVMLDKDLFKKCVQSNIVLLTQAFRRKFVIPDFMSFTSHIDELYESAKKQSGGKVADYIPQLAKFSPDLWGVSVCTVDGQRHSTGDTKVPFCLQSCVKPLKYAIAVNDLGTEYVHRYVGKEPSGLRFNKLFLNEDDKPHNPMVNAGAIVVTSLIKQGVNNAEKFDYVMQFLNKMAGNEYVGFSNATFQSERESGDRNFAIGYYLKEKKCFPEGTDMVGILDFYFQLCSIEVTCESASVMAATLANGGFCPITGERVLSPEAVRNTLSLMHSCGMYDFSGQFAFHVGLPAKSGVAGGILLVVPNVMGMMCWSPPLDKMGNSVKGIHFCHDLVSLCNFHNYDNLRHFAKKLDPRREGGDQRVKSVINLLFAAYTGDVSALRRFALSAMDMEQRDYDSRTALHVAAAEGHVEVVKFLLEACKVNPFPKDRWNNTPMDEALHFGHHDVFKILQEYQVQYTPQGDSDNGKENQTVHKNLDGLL
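hKGA; 45 mM KH2PO4 pH 8.2 + 0.02% Tween-20; cpd via pin tool; 1 mM Gln soln; GluOx/HRP/Amplex Red; RT 30 min; fluor. t0 & final.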
KCNH2 WT inh: blocks the wildtype human KCNH2 potassium channel | U2OS, BacMam KCNH2, thallium flux FluxOr; active compounds read low | activity change, % at 1.84 µM | 340,000 compounds, 0.37% hits | AID 720551;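 active = maximum activity change below -70%; inconclusive = maximum activity change between -70% and -50%; inactive = maximum activity change above -50%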; note: % is set by controls: 0 for no effect and ±100 for the full control effect
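U2OS cells were transduced with wild-type KCNH2 virus (2.03 x 10^8 / mL) for 4 h at room temperature, then cultured overnight at 37 C. Thallium flux was read with FluxOr dye. Rate constants were normalized to DMSO controls.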
KCNH2 3.1 inh: inhibitors of human KCNH2 3.1 potassium channel isoform; 340,000 compounds, 0.95% hits; activity change, % (tested at about 1.8 µM); U2OS KCNH2 3.1, thallium flux FluxOr; active compounds read low;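 active = maximum activity change below -70%; inconclusive = maximum activity change from -70% to -50%; inactive = maximum activity change above -50%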;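 note: thallium influx rate constant from kinetic fluorescence after stimulation buffer; % is set by controls: 0 for no effect and ±100 for the full control effect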
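FluxOr-based Tl+ influx in U2OS cells transduced with KCNH2 3.1 virus; rate constants normalized to DMSO controls.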
GLP1R inv ag: GLP-1 receptor (human) inverse agonism; P43220; HEK293 GLP-1R CRE-luciferase, luminescence, 24 h; GLP-1R form is constitutively active; Potency, µM (doses to about 38.3 µM), for the others: top-dose activity change, negative = inhibition, usual class: inhibitors; 410,000 compounds, 1.6% hits; AID 624417; note: potency is the fitted concentration of half-maximal effect; % is set by controls: 0 for no effect and ±100 for the full control effect; nearly all actives have a fitted effect of over 55% in size
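Cells are plated, allowed 12 hours at 37 deg C, then treated with compounds for 24 hr before luciferase detection reagent is added and luminescence is read after 12 min at room temperature. The HEK293 line carries constitutively active GLP-1R with a cAMP-responsive reporter.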
GLP-1R agonist: GLP-1 receptor (human) agonism; Potency, µM (series often up to 45.6 µM), without a hit: top-dose activation, actives largely listed as activators; 380,000 compounds, 0.007% hits; HEK293 GLP-1R CRE-luciferase, luminescence, 4-6 h; cells express a hypersensitive GLP-1R form; note: potency is the fitted concentration of half-maximal effect; % of control where 0% means no effect
GLP1R cytotox: cytotoxic in the GLP-1 receptor inverse agonist counter-screen. HEK293 cAMP-luciferase reporter cells, luminescence, 24 h. Potency, µM (highest dose often 38.3 µM), for the others: at the highest dose activity change, negative = inhibition, usual class: inhibitors. 410,000 compounds, 0.13% hits. AID 624418;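 note: loss of luciferase light is scored as toxicity; potency is the fitted concentration of half-maximal effect; % is set by controls: 0 for no effect and ±100 for the full control effect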
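Quantitative HTS format, 1536 wells, 200 cells/uL seeded. Compounds: 23 nL, 24 h, 37 °C. Detection: luciferase reagent, luminescence at 12 min RT; decreased signal taken as cytotoxic.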
* marks the source's active call; other numbers are inactive results; ? = inconclusive; . = no result given; ! = not active in a repeat; [ ] = remark or other dose. Compounds with a hit are over-represented: about 2.8% of the library has one in this group of screens. Unless noted, calls come from the whole dose curve; as a rule, active = well fitted curve in the direction sought with a large enough effect; inconclusive = small, poorly fitted or top-dose-only effect, or another doubt; inactive = no such curve, though single readings can be large; an effect the other way counts as inactive or inconclusive.

SMILES | GLS inh | KCNH2 WT inh | KCNH2 3.1 inh | GLP1R inv ag | GLP-1R agonist | GLP1R cytotox
CCOc1ncccc1C(=O)N1CCN(c2cccc(C)c2C)CC1 | 3% | 3 | 26 | ? | 29% | ?
COc1ccc(N2CC(C(=O)Nc3nnc(SCC(=O)NCC4CCCO4)s3)CC2=O)cc1 (configuration not stated) | -6% | -128* | -197* | 9% | 2% | -3%
Cc1noc(C)c1S(=O)(=O)N1CCN(c2ccc([N+](=O)[O-])cc2)CC1 | 2% | -47 | -80* | 17% | 1% | 2%
Nc1cc(N)c2c(c1)C(=O)c1ccccc1-2 | 0% | -131* | -198* | 13% | 20% | ?
COc1ccc(-c2ccc3c(c2)C2CC3CCN2)cc1 (configuration not stated) | 16µM* | -13 | -6 | ? | 4% | -9%
COC(=O)c1ccccc1NC(=O)COC(=O)c1ccccc1N=Nc1ccc(N(C)C)cc1 | 13% | -5 | -14 | 2% | 1% | 5%
CN1CCC(=O)N([C@H](CSc2ccccc2)Cc2ccccc2)CC1 | 1% | . | . | -9% | 10% | 6%
O=C(OCC1CCCO1)c1ccc2c(c1)N(Cc1ccccc1F)C(=O)c1ccccc1S2(=O)=O (configuration not stated) | 1% | . | . | 0% | . | -3%
CCC(Sc1nc2ccccc2[nH]1)C(=O)Nc1cc(C)on1 (configuration not stated) | 16% | 1 | 8 | -22% | -9% | -14%
Cc1ccc(-n2c(Cc3cccc4ccccc34)n[nH]c2=S)c(C)c1 | 10µM* | -1 | -12 | ? | -4% | 0%
COc1ccc(-c2[nH]c(-c3ccccc3)nc2SCC(=O)NC2CCCC2)cc1 | -14% | 6 | 12 | 10µM*! | 2% | -3%
O=C(Nc1ccc(N2CCOCC2)c(S(=O)(=O)Nc2ccccc2Cl)c1)c1ccc(F)cc1 | -1% | -2 | -16 | 10µM* | 1% | -6%
COc1ccc(Nc2ncnc3c2cnn3C)c(OC)c1 | 6% | . | . | 5% | . | -5%
Cc1ccc(NCc2nnc(SCc3ccc(C#N)cc3)n2Cc2ccco2)c(C)c1 | 2% | -97* | ? | ? | 1% | 4%
Cc1oc(C(C)(C)C)cc1C(=O)NC1CCN(Cc2ccccc2)CC1 | -9% | -2 | 2 | 13µM* | -1% | -29%
COC(=O)c1cc(C(=O)N2CCN(c3ncccn3)CC2)cc([N+](=O)[O-])c1 | -17% | -5 | -10 | 0% | 7% | -5%
CCOC(=O)[C@H]1[C@H]2COc3ccc(Cl)cc3[C@@H]2N2C(=O)c3cc(Cl)ccc3NC(=O)[C@@]12C | 11% | -1 | ? | ? | 3% | ?
CC1(C(=O)NCc2ccccc2)Cc2c(-c3ccccc3)ccnc2O1 (configuration not stated) | 5% | . | . | ? | -4% | -28%
Cc1ccc(/C=N/Nc2cc(C)nc(NCc3ccccc3)n2)cc1 | 8% | 26 | -80* | 2.8µM* | 14% | -15%
O=C(COc1ccc2c(c1)oc(=O)c1ccccc12)NCCCN1CCOCC1 | -3% | -7 | 3 | 119% | -7% | 15%
CC(C)NC(C(=O)Nc1cc(Cl)cc(Cl)c1)c1ccccc1 (configuration not stated) | -8% | 1 | 26 | 7.9µM* | -4% | -12%
O=C(Nc1ccc(Cl)c(Cl)c1)Nc1ccon1 | -5% | -9 | 9 | 7.9µM* | 5% | ?
Nn1c(Cc2ccccc2)nc2cc(Cl)ccc2c1=O | 1% | -21 | -47 | -14% | 0% | 11%
CCc1cc2c(cc3c(=O)n(CC(=O)NC4CCCCC4)ncn32)s1 | 6% | . | . | 2% | . | 7%
O=C(c1ccccc1)N1CCCc2ccccc21 | -2% | -21 | -10 | -10% | 0% | -13%
SMILES | GLS inh | KCNH2 WT inh | KCNH2 3.1 inh | GLP1R inv ag | GLP-1R agonist | GLP1R cytotox
Cc1cc(C)cc(-n2ccnc2SCC(=O)Nc2ccc(C)c(Cl)c2)c1 | -3% | . | . | 8.9µM* | -1% | 1%
O=C(CC(c1ccccc1)c1ccccc1)NCC1CCCO1 (configuration not stated) | -10% | 2 | -11 | -9% | 4% | 0%
Cc1n[nH]c(C)c1S(=O)(=O)N(CC(=O)Nc1ccc(C(F)(F)F)cc1)c1ccc(C(C)C)cc1 | -12% | . | . | 10µM* | . | -12%
CCOc1ccccc1NC(=O)Cn1c(=O)n(-c2ccc(C)c(C)c2)c(=O)c2c(C)c(C(=O)N(C)C)sc21 | 0% | . | . | 11% | . | -3%
CCC(=O)N1CCN(c2ccc(Cl)cc2NC(=O)Cc2ccc(Cl)cc2)CC1 | 3% | 22 | -75* | 0% | 9% | -18%
CN(C)c1cc(NC(=O)CNC(C)(C)C)c(O)c2c1C[C@@H]1C[C@H]3[C@H](N(C)C)C(=O)C(C(N)=O)=C(O)[C@@]3(O)C(=O)C1=C2O | 6.3µM* | . | . | . | 0% | .
CNc1cccnc1C=NNC(N)=S | 27% | ? | -17 | -23% | -2% | 190%
COc1ccc(CCNC(=O)c2ccc(=O)[nH]c2)cc1 | 7% | 0 | -71* | -1% | 7% | 3%
Cc1cccc(C)c1NC(=O)Cn1nnnc1N | -3% | -4 | -91* | 18% | -4% | 3%
Cc1ccc(CNC(=O)C2CCN(c3nc4ccc(C)cc4[nH]3)CC2)cc1 | 9% | . | . | -20% | . | -21%
Cc1cc(N2CCN(c3cccc(C(F)(F)F)c3)CC2)n2nc(-c3ccccc3C)nc2n1 | -3% | . | . | -6% | . | -3%
COc1cc(OC)c2c(C)cc(=O)oc2c1C(CCN1CCN(c2ccccc2)CC1)c1ccc2c(c1)OCO2 (configuration not stated) | 10% | -92* | -103* | ? | -4% | ?
Cc1cccc(N2CC(c3nc4ccc(C)cc4[nH]3)CC2=O)c1 (configuration not stated) | 2% | . | . | 15% | . | -1%
O=C(c1ccccc1Oc1ccccc1)N1CCN(c2ccccc2F)CC1 | 2% | -9 | 42 | ? | 3% | 10%
CC(=O)c1ccc(N2CCN(c3ccc(C(N)=O)cc3[N+](=O)[O-])CC2)cc1 | 5% | 7 | -4 | 3% | 7% | 9%
CCCCCCCN(C(=O)CCl)c1cccc(C)c1 | 1% | -9 | -4 | ? | -14% | 6%[1.53 µM]
CCCOc1ccc(/C(CC)=N/NC(=O)C2(C)CC2(Br)Br)cc1 (configuration not stated) | 7% | 6 | -77* | 5% | 2% | 0%[1.53 µM]
